The entries come from a sample that favours hits as a whole.
Pf Dd2 growth = inhibitors of Plasmodium falciparum Dd2 growth; Potency, µM (top dose mostly 28.9 µM), for inactives: at the highest dose activity, negative = inhibition, hits mostly inhibitors; 4.3% of 120,000 active; P. falciparum Dd2 growth, SYBR Green, 72 h; AID 1347417; active = well fitted inhibition curve with a large enough effect;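 note: plate controls were DMSO vehicle for no effect and reference drug for full effect; nearly all actives have a fitted effect of over 65% in size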
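Infected erythrocytes (Dd2, 0.3% parasitemia, 2.5% hematocrit final) are added to compound in RPMI-1640/Albumax II medium, grown 72 h at 37C in low oxygen, then lysed with saponin/Triton-X containing SYBR Green and read by fluorescence.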
An asterisk follows results filed as active; i = inactive; ! = repeats disagree; [ ] = dose if it differs, or a comment. Potency is the fitted concentration of half-maximal effect.

SMILES	Pf Dd2 growth
COCCOC1CCOC2(CCN(C(=O)c3n[nH]c4ccccc34)CC2)C1 (configuration not stated)	-0.6%
CCc1nc(-c2c3n(c(=O)n(CC(=O)Nc4cc(C)ccc4OC)c2=O)CCCC3)no1	25.7%
Cc1cccc(Nc2ncncc2-c2nc(-c3ccccc3)no2)c1C	-11.0%
CC(=O)N1CCNc2cc(Nc3ccc(F)cc3)ncc2C1	-12.9%[44.1 µM]
Cc1nc(-c2cccs2)cc([C@H]2CN3CC[C@H]2C[C@@H]3CNC(=O)Nc2cccc(C(F)(F)F)c2)n1	8.91µM*
Cc1ccc(-c2nnc(C3CN(C(=O)c4ccco4)CC34CCOCC4)o2)cc1 (configuration not stated)	i
CCn1ccc2oc(C)c(C(=O)NCc3ccc(F)cc3Cl)c2c1=O	-6.1%
CCn1cc(C(=O)NCCc2ccccc2)c(=O)c2cc(S(=O)(=O)N3CCOCC3)ccc21	-7.1%
N#Cc1ccc(C(=O)N[C@H]2[C@H](O)[C@H](O)C[C@@H]2c2cccnc2)cc1	29.2%[44.1 µM]
O=C(CSc1nc2c([nH]c3ccccc32)c(=O)n1-c1ccc(Cl)cc1)c1ccccc1	55.7%
Cc1noc(C)c1-c1cc2c(cc(C)n2C)c(-c2cccc([S+](C)(=O)[O-])c2)n1	i
O=C(c1ccccc1F)N1CCC2(C1)C(=O)N(c1ccccc1)c1ccccc12 (configuration not stated)	-25.8%
COc1ccc(OC)c([S+](=O)([O-])c2nnn3c2nc(N2CCOCC2)c2ccccc23)c1	-20.6%
CCN(CC)C(=O)c1c(-c2ccc(OC)cc2)noc1[C@H](C)O	-8.7%[44.1 µM]
COc1ccc(NC(=O)c2nc(C(O)c3ccccc3)oc2C)cn1 (configuration not stated)	i
CCn1c2ccccc2c2cc(CN3CCN(Cc4ccccc4F)CC3)ccc21	i
COc1ccc(-c2nc(C)nc3c2CCN(CC2CC2)CC3)cc1	i
COc1ccc(-c2noc(CN(C)CCOc3ccc(C)cc3)n2)c(OC)c1OC	-3.4%
C[C@@H](NC(=O)COc1ccccc1)c1c(-c2ccc(Cl)cc2)noc1C(=O)O	-15.8%[44.1 µM]
CCC(CC)C(=O)NC[C@H]1C[C@@H]2CCN1C[C@@H]2c1cc(-c2ccco2)nc(C)n1	-29.8%[44.1 µM]
Cc1ccc(Cl)cc1N1CCN(c2ncnc3onc(-c4ccc(F)cc4)c23)CC1	-11.8%
CCC(CC)c1cc([C@H]2CN3CC[C@H]2C[C@@H]3CNC(=O)Cc2cccs2)nc(-c2ccncc2)n1	0.708µM*
CC1=C[C@@H](CO)[C@H](C(C)C)C[C@H]1CC(=O)NCc1cccnc1	2.7%[44.1 µM]
O=S(=O)(c1ccccc1)c1nnn2c1nc(N1CCOCC1)c1ccccc12	4.9%
CCc1ccc(OCCCSc2nc(-c3ccc(C(C)(C)C)cc3)nc3cc(=O)[nH]n23)cc1	11.2µM*
SMILES	Pf Dd2 growth
Cc1cccc(C(=O)N2CCCC(n3cc(-c4nc(C)no4)nn3)C2)c1 (configuration not stated)	i
COc1ccc(-c2noc(CC3CCN(C(=O)Cc4ccsc4)CC3)n2)cc1	i
O=C(NC1CCCC1)C1c2ccccc2C(=O)N(C2CCCC2)C12CCCCC2 (configuration not stated)	10µM*
Cn1nc(-c2ccc(F)cc2)cc1[C@H]1CN2CC[C@H]1C[C@@H]2CNC(=O)c1cccs1	12.6µM*
O=C(O)CCC(=O)N1Cc2ccccc2CC2(CCCN2Cc2ccccc2)C1 (configuration not stated)	-14.0%
CN(Cc1ccc(F)cc1)CC1CCCCC1	22.7%[44.1 µM]
CC(C)c1noc(CC2CCN(C(=O)c3ccc(C(C)(C)C)cc3)CC2)n1	7.94µM*
CCn1ncc(CN2CCCC23CCN(c2ccc(C(F)(F)F)cn2)CC3)c1C	10µM*
C#C[C@H]1CN2CC[C@H]1C[C@@H]2CNS(=O)(=O)c1cccc(F)c1	8.91µM*
COCC(=O)NCCc1noc(-c2ccccc2)n1	-5.2%
COc1ccc(C2c3c(-c4ccc(F)cc4)n[nH]c3C(=O)N2c2ccccc2)cc1OC (configuration not stated)	-4.1%
COc1ccc(CCC(=O)N2CCn3c(nnc3[C@@H]3C[C@@H](O)CN3C(C)C)C2)cc1	29.3%
CN1CC2(CCN(C(=O)CCCc3ccccc3)CC2)CC1C(=O)N1CCOCC1 (configuration not stated)	2.24µM*
Cc1nc(-c2ccc(F)cc2)cc([C@H]2CN3CC[C@H]2C[C@@H]3CNC(=O)Nc2cccc(C#N)c2)n1	-12.8%
Cc1ccccc1-c1nc2cc3c(cc2cc1CN1CCC[C@H]1CO)OCO3	-13.6%
Cc1ccc(-c2ccc3nnc(CNC(=O)c4ccco4)n3n2)cc1C	8.0%
CCC(=O)N(C1CCOCC1)C1CCN(Cc2ccc(C(F)(F)F)cc2)CC1	-23.8%
O=C1Nc2ccccc2OCC12CCN(Cc1ccncc1)CC2	-27.1%[44.1 µM]
CCN1CCCCC12Cc1ccccc1CN(C(=O)Cc1ccc(OC)cc1)C2 (configuration not stated)	11.2µM*
Cc1cccc(C(=O)N2CCC(C(=O)N3CCCCCCNC(=O)CC3)CC2)c1	-22.9%
CC[C@H]1CN(S(=O)(=O)c2ccc(OC)cc2)CC[C@H]1CC(=O)NCc1cccnc1	i
COc1ccccc1-c1ccc(NC(C)c2cn(C)nc2C)nn1 (configuration not stated)	-6.7%
COc1cc(-c2noc(CN3CCN(c4ccccc4)CC3)n2)cc(OC)c1OC	14.0%
CC(C)N1C[C@H](O)C[C@H]1c1nc(-c2ccc3c(c2)OCO3)no1	-8.5%[44.1 µM]
Cc1ccn2c(Nc3c(C)cccc3C)c(-c3ccc(Cl)s3)nc2c1	7.94µM*
SMILES	Pf Dd2 growth
COc1cccc(-c2ncc3c(n2)OCCN(Cc2ccc(F)cc2F)C3=O)c1F	10µM*
CNC(=O)[C@@H]1CN(S(=O)(=O)c2cnc[nH]2)C[C@H]1c1nc(C)no1	9.3%
Cc1ccc(NC(=O)N2CCOCCNC(=O)[C@H]3CCCC[C@H]32)cc1C	-7.5%
O=C1CCN(C(=O)c2cc3ccccc3[nH]2)CCCC(CO)CCN1 (configuration not stated)	-0.9%
O=C(c1ccc(Cl)nc1)N1CCC(c2nn(Cc3ccccc3)c(=O)[nH]2)CC1	-26.7%
O=C(O)COc1ccc(-c2nccc3c2C(=O)N(Cc2cccc(C(F)(F)F)c2)CC(COc2cccc(F)c2)O3)cc1 (configuration not stated)	-10.2%
Cc1ccc(C2=Nc3ccccc3N(CC(=O)Nc3cccc(F)c3)C(=O)C2)cc1C	8.91µM*
CCCN1C(=O)CC[C@H]2CN(C(=O)c3ccc(F)c(OC)c3)CC[C@H]21	5.2%
N#Cc1ccc(CN2CCC3(C2)C(=O)Nc2ccccc23)cc1 (configuration not stated)	-9.9%
CCCN1CCCn2nc(CNC(=O)c3ccc(OC)nc3OC)cc2C1	i
Cc1nc(-c2ccc(C(F)(F)F)cc2)cc([C@H]2CN3CC[C@H]2C[C@@H]3CNS(C)(=O)=O)n1	i
CCS(=O)(=O)N1CCC2(CC1)CN(C1CCC1)CC2COC (configuration not stated)	-21.5%
CC(=O)c1cccc(NC(=O)NC[C@H]2C[C@@H]3CCN2C[C@@H]3c2cc(-c3cccs3)nc(C)n2)c1	i

Assay outcomes deposited in PubChem BioAssay by National Center for Advancing Translational Sciences (NCATS).
